Screens: PubChem BioAssay, Sanford-Burnham Center for Chemical Genomics
UBC9 SUMO inh: inhibitors of in vitro SUMOylation cascade, primary screen, biochemical, HTRF, uHTS; SUMO-conjugating enzyme UBC9 (Homo sapiens), P63279; HTRF SUMOylation assay, SAE1/SAE2 + UBC9; inhibition, % at 35 µM; 0.36% of 290,000 active; in the data active = inhibition above about 50%, passing the limit was not always enough
Target sequence (P63279 whole entry, looked up): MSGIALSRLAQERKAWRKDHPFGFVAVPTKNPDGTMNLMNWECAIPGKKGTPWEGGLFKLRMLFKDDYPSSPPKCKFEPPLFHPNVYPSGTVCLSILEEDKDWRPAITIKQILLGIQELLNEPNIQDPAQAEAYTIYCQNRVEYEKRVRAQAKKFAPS
NadD inh: inhibitors of S. aureus NadD, primary screen, biochemical, colorimetric, uHTS | inhibition, % at 20 µM | Nicotinate-nucleotide adenylyltransferase NadD (Staphylococcus aureus N315) | 0.78% of 360,000 active | purified NadD enzyme, colorimetric absorbance read-out | AID 602399, 2012; in the data active = inhibition above about 26%
PHOSPHO1 inh: PubChem AID 1565; inhibition, % at 13.3 µM; Phosphoethanolamine/phosphocholine phosphatase (Homo sapiens), Q8TCT1; recombinant PHOSPHO1, absorbance phosphatase assay; 1.1% of 290,000 active; in the data active = inhibition above about 60%
pCIP destab: p/CIP-EGFP fusion destabilizers, primary screen, fluorescence, F442A cells; decrease of EGFP signal, % at 10 µM; Q05BA5; 0.01% of 290,000 active; AID 1984, 2009; 16 h;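 active = EGFP signal decrease of at least 30% at 10 µM or well 3 SD below plate mean, unless failing retest; inactive = the rest, including hits failing retest or dose response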
NadD conf: inhibitors of S. aureus NadD, confirmation, biochemical, colorimetric, single concentration; shares compounds with NadD inh; purified S. aureus NadD, colorimetric enzyme assay; inhibition, % at 20 µM; 13% of 2,000 active; in the data active = inhibition mostly above about 42%, no sharp cut-off; inactive = mostly below about 42%
* hit, by the source's call. Sampled rows, rich in hits. Any-hit rate of the full collection: about 1.8%.

Screening CCNc1ccc2noc3c2c1C(=O)c1ccccc1-3 returned UBC9 SUMO inh -103, NadD inh 16, PHOSPHO1 inh 4 and pCIP destab -33.
`CCc1ccc(NC(=O)C(C)OC(=O)c2ccc(NS(=O)(=O)c3ccc(C)c([N+](=O)[O-])c3)cc2)cc1` (centres undefined) gave UBC9 SUMO inh 11, NadD inh 45*, PHOSPHO1 inh -23, pCIP destab -10 and NadD conf 46*.
Screening O=C1N[C@@H](Cc2c[nH]c3ccccc23)COC(=O)[C@@H](Cc2ccc(F)cc2)C/C=C\C[C@H]1CC(=O)N(CCO)Cc1ccccc1 returned NadD inh 3.
Screening Cc1cc(C(=O)CSc2nc(N)cc(N)n2)c(C)n1CC1CCCO1 (centres undefined) returned NadD inh 2.
CC(=O)N1CC2(CC(c3ccc(Cl)cc3Cl)=NO2)CN1c1cccc(Cl)c1 (centres undefined) was read as NadD inh -5.
C/C(=N\Nc1ccc(S(=O)(=O)Nc2ccccc2)cc1[N+](=O)[O-])c1ccc(N2CCOCC2)cc1 was read as UBC9 SUMO inh -5, NadD inh 42*, PHOSPHO1 inh 26, pCIP destab -6 and NadD conf 14.
For CCN(CC)C(=O)c1sc2nc(-c3cccs3)cc(-c3ccc(Cl)cc3)c2c1N the results were UBC9 SUMO inh 8, NadD inh 44*, PHOSPHO1 inh 16, pCIP destab -17 and NadD conf -5.
For Cc1nn(CCc2nn[nH]n2)c2nc(-c3ccc(Br)cc3)cc(C(F)(F)F)c12 the results were UBC9 SUMO inh 24, NadD inh 28*, PHOSPHO1 inh 32, pCIP destab -10 and NadD conf 42.
Screening Cc1ccc(-c2nnc(Oc3ccc(NC(=O)c4ccccc4)cc3)c3ccccc23)cc1 returned UBC9 SUMO inh 0, NadD inh 30*, PHOSPHO1 inh -3, pCIP destab 0 and NadD conf 11.
Screening CC1O[C@@H](OC2C(O)C(O)C(CO)O[C@H]2OC2C[C@]3(C)C(CC(O)C4[C@@H]([C@]5(C)CC[C@@H](C(C)(C)O)O5)CC[C@]43C)[C@@]3(C)CCC(O)C(C)(C)C23)C(O)C(O)C1O (some centres undefined) returned NadD inh 6.
N#Cc1c(N)n(CCCN2CCOCC2)c2nc3ccccc3nc12 was read as UBC9 SUMO inh 31, NadD inh 8, PHOSPHO1 inh 0 and pCIP destab -7.
`O=C(Nc1cccc(-c2csc(Nc3ccccc3)n2)c1)c1cc([N+](=O)[O-])cc(C(F)(F)F)c1` gave UBC9 SUMO inh -1, NadD inh 37*, PHOSPHO1 inh 25, pCIP destab 0 and NadD conf 9.
Screening COCCNC(=O)c1cc2c(c(-c3cccc(-c4cc5ccccc5o4)c3)n1)[C@H](CCO)N(S(=O)C(C)(C)C)C2 (some centres undefined) returned NadD inh 3.
`Cc1ccc(NC(=O)c2cc(-c3ccco3)nc3ccccc23)cc1S(=O)(=O)N1CCOCC1` gave UBC9 SUMO inh 36, NadD inh 63*, PHOSPHO1 inh 4, pCIP destab -5 and NadD conf 60*.
For Cc1ccc(Cn2c(C(C)Nc3nc(-c4ccc(Cl)c([N+](=O)[O-])c4)cs3)nc3cc(C(F)(F)F)ccc32)cc1 (centres undefined) the results were NadD inh 37* and NadD conf 37.
CCc1nnc(NC(=O)c2cc(-c3ccccn3)nc3ccccc23)s1 was read as UBC9 SUMO inh 14, NadD inh 6, PHOSPHO1 inh 20 and pCIP destab 13.
Screening Cc1cccn2c(=O)c3cc(C(N)=S)c(=N)n(CCCN4CCOCC4)c3nc12 returned UBC9 SUMO inh 11, NadD inh 36*, PHOSPHO1 inh 9, pCIP destab -13 and NadD conf -8.
`CCOC(=O)c1c(NC(=O)Cn2nc(C(=O)O)c3ccccc3c2=O)sc2c1CCC(C)C2` (centres undefined) gave UBC9 SUMO inh -8, NadD inh 33*, PHOSPHO1 inh 25, pCIP destab -2 and NadD conf 12.
Clc1ccc(Cn2c(/C=C/c3ccco3)nc3ccccc32)cc1 was read as UBC9 SUMO inh 41, NadD inh 34*, PHOSPHO1 inh -3, pCIP destab -7 and NadD conf 43.
